Assay outcomes from PubChem BioAssay.
PLK1 PBD block: inhibitors of human PLK1 polo-box domain binding; P53350; Potency, µM, for inactives: max response, negative = inhibition, most hits filed as inhibitors; AID 720504; Plk1 PBD binding of FITC phosphopeptide, fluorescence polarization; 360,000 tested, 2.8% active; further: series mostly up to about 57 µM; nearly all actives have a fitted effect of over 65% in size
DT40 TDP1 CPT: growth inhibition of DT40 Tdp1-/-;hTDP1 cells with camptothecin (screen for TDP1 inhibitors). chicken DT40 Tdp1-/-;hTDP1 cells + 20 nM CPT, ATP luminescence, 48 h. 420,000 tested, 12% active. Potency, µM (highest dose often 46.2 µM), without a hit: top-dose activity change, negative = growth inhibition, usual class: inhibitors; further: nearly all actives have a fitted effect of over 55% in size
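Cell growth measured by CellTiter-Glo luminescence after a minimum 48 h, 37 C compound exposure with 20 nM CPT in Tdp1-knockout DT40 cells stably expressing hTDP1, seeded 400/well; qHTS titration format.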
TDP1 inh: inhibitors of human tyrosyl-DNA phosphodiesterase TDP1 | Q9NUW8 | 350,000 tested, 0.28% active | recombinant TDP1, AlphaScreen DNA substrate cleavage | Potency, µM (highest dose often 130 µM), inactives show top-dose activity change, negative = inhibition, actives largely listed as inhibitors | AID 485290; further: nearly all actives have a fitted effect of over 40% in size
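AlphaScreen read-out: signal falls as enzyme removes the 3' tyrosine-FITC from a 5'-biotinylated DNA oligo (15 nM, 5 min, RT). Enzyme was E. coli-made recombinant Tdp1 at 1 nM, exposed to compound for 15 min beforehand; beads 10 ug/ml, 10 min.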
KAT2A inh: blocks human GCN5L2 histone acetyltransferase; Potency, µM (series often up to 58.9 µM), for the others: at the highest dose activity change, negative = inhibition, usual class: inhibitors; GCN5L2 HAT assay, ThioGlo1 CoA-SH fluorescence; AID 504327; 390,000 tested, 0.21% active; Q92830
Target sequence (Q92830 whole entry, looked up): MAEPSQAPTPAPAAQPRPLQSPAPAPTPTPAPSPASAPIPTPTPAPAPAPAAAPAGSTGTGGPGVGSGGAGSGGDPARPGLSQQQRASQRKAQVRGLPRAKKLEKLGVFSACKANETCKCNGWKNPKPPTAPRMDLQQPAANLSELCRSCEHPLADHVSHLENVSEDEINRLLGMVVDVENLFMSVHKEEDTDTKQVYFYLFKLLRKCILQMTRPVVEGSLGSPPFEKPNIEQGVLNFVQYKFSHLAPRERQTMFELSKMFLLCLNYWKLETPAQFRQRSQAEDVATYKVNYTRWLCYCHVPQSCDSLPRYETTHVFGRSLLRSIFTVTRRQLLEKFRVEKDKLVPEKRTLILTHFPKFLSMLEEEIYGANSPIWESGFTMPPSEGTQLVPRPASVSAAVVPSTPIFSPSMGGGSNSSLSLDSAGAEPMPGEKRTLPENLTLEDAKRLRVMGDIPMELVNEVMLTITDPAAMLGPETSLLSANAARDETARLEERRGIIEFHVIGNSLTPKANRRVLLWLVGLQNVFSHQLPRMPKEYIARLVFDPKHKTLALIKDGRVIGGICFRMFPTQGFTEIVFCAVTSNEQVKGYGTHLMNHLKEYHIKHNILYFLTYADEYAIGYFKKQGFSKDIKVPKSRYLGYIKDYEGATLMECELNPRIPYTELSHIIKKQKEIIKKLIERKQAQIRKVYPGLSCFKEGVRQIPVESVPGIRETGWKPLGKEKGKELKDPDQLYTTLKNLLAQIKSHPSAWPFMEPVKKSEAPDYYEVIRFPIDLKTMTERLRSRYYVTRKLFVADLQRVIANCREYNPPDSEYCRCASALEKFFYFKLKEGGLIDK
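Free CoA generated was detected with ThioGlo1 (50uM) fluorescence at Ex340nm/Em540nm, read immediately and after 20 min at room temperature. Enzyme, 20 nM in HEPES pH 7.5 buffer, saw compounds 15 min before adding 75uM H3(1-25) peptide and 70uM acetyl-CoA.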
VDR inhibitor: inhibitors of human vitamin D receptor; P11473; VDR-SRC2-3 peptide fluorescence polarization, 2 h; Potency, µM, inactives show max response, negative = inhibition, hits mostly inhibitors; 400,000 tested, 0.93% active; AID 504847
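Signal is fluorescence polarization, reporting how far test compounds block the interaction of VDR with the SRC2-3 coregulator peptide after a 2 h room-temperature incubation.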
DT40 TDP1 no CPT: qHTS for Inhibitors of human tyrosyl-DNA phosphodiesterase 1 (TDP1): qHTS in cells in absence of CPT; DT40 Tdp1-/- hTDP1 cells, no CPT, ATP luminescence, 48 h; Potency, µM (titrated, usually from 46.2 µM), for the others: top-dose activity change, negative = growth inhibition, usual class: inhibitors; 420,000 tested, 15% active; AID 686978, 2013; further: nearly all actives have a fitted effect of over 55% in size
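Luminescent ATP content (CellTiter-Glo) served as the growth readout. Knockout chicken DT40 cells expressing human TDP1 were exposed to compounds without camptothecin for a minimum 48 hr at 37 °C.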
Starred values were filed as active, the others as inactive; ? = inconclusive; . = not tested or not shown; ! = not active in a repeat; [ ] = dose if it differs, or a comment. Hits are enriched below; roughly 18% of the tested compounds scored in any of these assays. The call rests on the fitted dose curve; in most records, active means well fitted curve in the direction sought with a large enough effect; inconclusive means small, poorly fitted or top-dose-only effect, or another doubt; inactive means no such curve, though single readings can be large; an effect the other way counts as inactive or inconclusive. On the % scale 0 is the no-effect control and ±100 the full control effect; potency means the concentration at half of the fitted maximal effect.

SMILES	PLK1 PBD block	DT40 TDP1 CPT	TDP1 inh	KAT2A inh	VDR inhibitor	DT40 TDP1 no CPT
COc1ccc(N(C)S(=O)(=O)c2cccc(C(=O)N(C)Cc3ccc(C)o3)c2)cc1	-13.1%	?	5.1%	-6.6%	-7.4%	?
O=C1N=C(C=c2ccc(=Cc3[nH]c(=O)[nH]c3O)cc2)C(=O)N1	.	.	-14.9%	-16.7%	.	.
CCOC(=O)C1(C)CCN1C(=O)c1ccco1 (stereo not given)	-9.7%	-18.6%	.	.	.	-2.4%
O=C(/C=C/c1ccc(OCCCF)cc1)Nc1ccnc(-c2ccncc2)n1	-10.6%	?	5.9%	-2.9%	5.2%	23.1µM*
COc1ccc(N(C(=O)CCl)C(C(=O)NC2CCCCC2)c2cccnc2)cc1 (stereo not given)	-4.7%	3.26µM*	4.7%	-6.9%	-13.1%	2.31µM*
Cc1cccc(N(C)S(=O)(=O)c2c[nH]c3ccc([N+](=O)[O-])cc23)c1	1.8%	?	6.1%	-21.2%	16.2%	?
Cc1cccc(C)c1NC(=O)CN(C)CC(=O)Nc1sc2c(c1C(N)=O)CCC2	-12.7%	?	5.3%	-1.0%	-26.8%	?
COc1ccc(S(=O)(=O)N2c3ccccc3OCC2c2ccccc2)cc1 (stereo not given)	-7.1%	18.4µM*	-2.1%	-29.8%	2.1%	23.1µM*
CC1CCc2sc(C(=O)OCC(=O)NCc3ccccc3)cc2C1 (stereo not given)	30.0%	20.6µM*	-2.7%	4.3%	-14.6%	18.4µM*
CN(C(=O)c1cccc(COc2ccc(Cl)cc2Cl)c1)c1ccccc1	-2.3%	20.6µM*	-2.7%	-16.0%	-8.4%	?
Cc1ccc(Nc2nc3ccccc3c3nnc(C)n23)c(C)c1	.	11.6µM*	8.5%	0.9%	11.0%	8.2µM*
CCc1cccc(N(C)C(N)=Nc2cccc3ccccc23)c1	-1.8%	10.6µM*!	.	-1.4%	5.9%	15µM*!
Cc1ccccc1C(=O)Nc1nnc(-c2ccco2)o1	-2.7%	20.6µM*	11.0%	-8.0%	-0.3%	18.4µM*
Cc1onc(-c2ccccc2)c1C(=O)NC1C(=O)N2C(C(=O)O)C(C)(C)S[C@@H]12 (stereo not given in full)	.	8.9%	-6.8%[56.1 µM]	24.6%	-3.0%	-2.1%
O=C(COC(=O)Cn1cc(C(F)(F)F)ccc1=O)NCc1ccccc1	-8.2%	?	-14.5%	1.2%	9.0%	?
Cc1ccc(NCN2C(=O)C(=O)c3ccccc32)nc1	-18.6%	2.31µM*	2.6%	16.9%	-27.6%	1.3µM*
COc1ccc(NC(=O)Cc2csc(NC(=O)Nc3ccccc3OC)n2)c(OC)c1	-2.6%	?	.	-3.5%	-7.5%	13µM*
CCOc1ccc(Sc2cc(C(=O)NC(C)c3ccccc3)c3ccccc3n2)cc1 (stereo not given)	.	?	-2.6%	0.5%	4.9%	?
CCC(=O)NS(=O)(=O)c1ccc(-c2c(-c3ccccc3)noc2C)cc1	.	-1.1%	.	.	.	-19.9%
CC(Cl)C(=O)NC(=O)NC12CC3CC(CC(C3)C1)C2 (stereo not given)	-6.8%	16.4µM*	0.0%	-2.9%	-0.9%	20.6µM*
CCN(CC)S(=O)(=O)c1ccc2c(c1)N(CC(=O)Nc1ccc(C)cc1C)C(=O)C1CCCN21 (stereo not given)	.	7.3%	2.6%	-0.2%	5.6%	?
O=[N+]([O-])c1cc(-c2nc(-c3ccco3)no2)ccc1NCc1ccccc1	.	-0.7%	5.7%	-5.7%	19.2%	?
Cc1ccccc1OCC(=O)NNC(=O)CSc1nc(N)cc(N)n1	21.2µM*	?	6.5%	1.8%	-4.6%	?
c1ccc(COc2cccc(-c3cc4nc(NCCc5ccncc5)ccn4n3)c2)cc1	-2.0%	14.6µM*	.	.	.	13µM*
CC(C)(CCC(=S)N1CCOCC1)C1CCCCC1	11.9µM*	?	.	1.2%	?	?
SMILES	PLK1 PBD block	DT40 TDP1 CPT	TDP1 inh	KAT2A inh	VDR inhibitor	DT40 TDP1 no CPT
CCOC(=O)c1ccc(NC(=O)c2nn(C)c3c2COc2ccccc2-3)cc1	.	?	14.3%	-11.5%	13.3%	-4.5%
Cc1ccc(NC(=S)/N=C(\N)Nc2nc(C)c3cc(C)c(C)cc3n2)cc1C	-12.2%	?	2.4%	-7.7%	?	?
Cc1ccc(CNC(=O)CC2(CC3=NS(=O)(=O)c4ccccc4N3)CCCC2)cc1	-3.8%	?	.	-20.2%	-4.8%	?
S=C(Nc1ccccc1)N1CCC(Cc2ccccc2)CC1	-4.3%	4.11µM*	.	-9.1%	-20.9%	3.66µM*
COc1ccc(NC(=O)CCc2c(C)nc3c(-c4ccccc4)c(C)nn3c2C)cc1Cl	.	?	8.1%	-4.5%	-14.4%	?
Cc1ccc2nc(C3CCCCC3)c(Cc3ccccc3)n2c1	-2.0%	14.6µM*	.	.	.	16.4µM*
COc1cc(OC)nc(Nc2nc(C(N)CCc3ccccc3)cs2)n1 (stereo not given)	-9.6%	25.9µM*	.	.	.	?
Cc1cccc(OCC(=O)NCC2(N3CCN(C)CC3)CCCCC2)c1C	.	?	1.6%	-8.6%	6.1%	?
O=C(CSc1nc2ccccc2c(=O)n1CC1CCCO1)NCCc1ccccc1 (stereo not given)	-5.8%	-26.5%	-0.1%	-14.9%	5.7%	-2.2%
COc1cc(CN2CCC(C(=O)NCC(C)(C)CN(C)C)CC2)ccc1OCc1ccccc1	-3.5%	6.51µM*	.	0.9%	-5.8%	?
COc1ccc(CCC(C)NCc2ccccc2OC)cc1 (stereo not given)	0.5%	25.9µM*	4.4%	0.8%	3.4%	?
Cc1c(-c2cccc(Cl)c2)nc2ccccc2c1C(=O)NC1CC1	-1.1%	?	3.9%	-5.7%	-0.1%	-5.8%
COC(=O)C1=C(C)N(Cc2ccccc2)C(=NCCc2c[nH]c3ccccc23)N[C@H]1c1cccc(C(F)(F)F)c1	-10.9%	?	8.0%	-4.5%	3.0%	16.4µM*
CSc1cccc(NC(=O)N2CCc3ccc(NC(=O)c4ccccn4)cc3C2)c1	0.1%	?	4.2%	-25.0%	14.6%	13µM*
CC1(C(=O)O)CCN1C(=O)COc1ccc(Cl)cc1 (stereo not given)	-2.6%	4.4%	.	.	.	1.4%
